VP16 counter = VP16 counterscreen qHTS for inhibitors of ROR gamma transcriptional activity. Potency, µM (series often up to 53.6 µM), without a hit: at the top dose activity, negative = inhibition, most hits filed as inhibitors. Drosophila S2 Gal4-VP16 UAS-luciferase, luminescence, 20 h. AID 2546, 2010. 310,000 compounds, 3.5% hits;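 note: Gal4-VP16 expression switched on by copper sulfate through the metallothionein promoter; % is set by controls: 0 for no effect and ±100 for the full control effect; nearly all actives have a fitted effect of over 50% in size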
Epigenetic derep = Quantitative High-Throughput Screen for Regulators of Epigenetic Control. 280,000 compounds, 0.2% hits. murine LDR cells, GFP reporter derepression, 30 h. Potency, µM (top dose mostly 53.9 µM), inactives show at the highest dose GFP activation, usual class: activators; note: % of control where 0% means no effect; nearly all actives have a fitted effect of over 60% in size
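GFP-positive cell count by laser-scanning cytometry (objects 20–120 um) after 30 h, 37 C compound exposure of murine LDR cells; reporter is CMV-GFP integrated at a silenced locus, inducible by HDAC or DNMT inhibitors.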
RORgamma inh = qHTS for inhibitors of ROR gamma transcriptional activity; Nuclear receptor ROR-gamma (Mus musculus), P51450; Drosophila S2 Gal4-RORgamma UAS-luciferase reporter, 20 h; Potency, µM (series often up to 53.6 µM), inactives show top-dose activity change, negative = inhibition, usual class: inhibitors; 310,000 compounds, 5.4% hits; note: % is set by controls: 0 for no effect and ±100 for the full control effect; nearly all actives have a fitted effect of over 60% in size
Target sequence (P51450 whole entry, looked up, the tested form may be a part): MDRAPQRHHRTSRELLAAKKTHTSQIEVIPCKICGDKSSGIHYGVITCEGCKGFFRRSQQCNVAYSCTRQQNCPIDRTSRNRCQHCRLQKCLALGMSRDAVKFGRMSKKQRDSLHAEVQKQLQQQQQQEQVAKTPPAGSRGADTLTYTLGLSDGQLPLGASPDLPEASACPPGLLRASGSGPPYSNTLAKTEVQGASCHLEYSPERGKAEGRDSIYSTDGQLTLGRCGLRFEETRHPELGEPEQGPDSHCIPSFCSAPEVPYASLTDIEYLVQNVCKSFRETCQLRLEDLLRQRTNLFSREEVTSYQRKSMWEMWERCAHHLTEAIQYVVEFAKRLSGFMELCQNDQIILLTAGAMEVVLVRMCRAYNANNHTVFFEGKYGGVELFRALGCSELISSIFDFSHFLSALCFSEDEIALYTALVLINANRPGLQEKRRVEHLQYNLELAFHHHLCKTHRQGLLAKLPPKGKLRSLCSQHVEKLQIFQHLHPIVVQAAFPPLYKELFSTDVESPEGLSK
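Stably transfected Drosophila Schneider cells are the test system, with ROR gamma fused to Gal4 and luciferase under UAS control; luminescence is read after 20 hr of 700 uM copper sulfate induction at ambient temperature.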
Sfp PPTase inh = qHTS Assay for Inhibitors of Bacillus subtilis Sfp phosphopantetheinyl transferase (PPTase); 4'-phosphopantetheinyl transferase ffp (Bacillus subtilis), Q9F4F7; Biochemical Sfp PPTase activity, qHTS; Potency, µM, without a hit: largest response in the series, negative = inhibition, hits mostly inhibitors; 310,000 compounds, 3.5% hits;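 note: the enzyme is Sfp with the accession as filed and its product quenches rhodamine fluorescence; 0% = enzyme reaction without inhibitor and -100% = no enzyme wells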
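Fluorescence-quenching assay with 15 nM Sfp, 5 uM rhodamine-CoA and 12.5 uM BHQ-2-labelled ybbR peptide in pH 7.6 Hepes/MgCl2 buffer. Enzyme was pre-incubated with compound for 15 min at room temperature. Rate was taken from the 30-min fluorescence change (525/598 nm).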
PINK1 expr mod = A Quantitative High throughput Screen to Identify Chemical Modulators of PINK1 Expression; PINK1 immunofluorescence, high-content cytometry, 24 h; Potency, µM (series often up to 76.6 µM), for the others: at the top dose activation (PINK1 increase), most hits filed as activators; 410,000 compounds, 0.2% hits; AID 624263, 2012; active = well fitted activation curve with a large enough effect; inconclusive = small, poorly fitted or top-dose-only effect; cell line not stated here; note: % of control where 0% means no effect; nearly all actives have a fitted effect of over 65% in size
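Readout is PINK1 immunofluorescence, quantified alongside mitochondrial, cell and nuclear markers by laser-scanning microplate cytometry. Cells from a stable line were exposed to compound titrations (5 concentrations) for 24 hours, with CCCP controls.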
ClpP mod = qHTS Assay for Activators of ClpP | ATP-dependent Clp protease proteolytic subunit (Bacillus subtilis (strain 168)), P80244 | purified B. subtilis ClpP, FRET peptide cleavage, 20 min | AID 651965, 2013 | 340,000 compounds, 1.9% hits | Potency, µM (series often up to 57.5 µM), inactives show at the highest dose activity change, negative = active; active = well fitted falling curve with a large enough effect; inconclusive = small, poorly fitted or top-dose-only effect; inactive = no such curve, though single readings can be large or run the other way; note: the source files actives as falling curves though it sought activators and does not explain the sign; nearly all actives have a fitted effect of over 65% in size
Target sequence (P80244 whole entry, looked up): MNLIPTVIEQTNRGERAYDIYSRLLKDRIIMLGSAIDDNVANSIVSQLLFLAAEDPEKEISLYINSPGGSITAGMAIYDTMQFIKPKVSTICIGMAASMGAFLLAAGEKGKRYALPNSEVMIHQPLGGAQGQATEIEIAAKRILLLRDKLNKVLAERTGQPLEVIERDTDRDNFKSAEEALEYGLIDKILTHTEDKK
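Buffer: 100 mM Tris/HCl pH8, 100 mM KCl, 0.05% low protease BSA, 2.5% glycerol, 0.01% Tween-20. ClpP 10 microg/mL final; 20 min RT; delta FRET normalized to ADEP and DMSO controls.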
The depositor's hits bear a star; ? = inconclusive; . = not tested or not shown; [ ] = another dose, or the depositor's remark. Only some compounds are listed: those with a hit (about 8.1% of all), similar ones and a draw of the others. Unless noted, calls come from the whole dose curve; as a rule, active = well fitted curve in the direction sought with a large enough effect; inconclusive = small, poorly fitted or top-dose-only effect, or another doubt; inactive = no such curve, though single readings can be large; an effect the other way counts as inactive or inconclusive. Potency is the fitted concentration of half-maximal effect.

SMILES	VP16 counter	Epigenetic derep	RORgamma inh	Sfp PPTase inh	PINK1 expr mod	ClpP mod
Cc1ccccc1Cc1c(C)nc2c(C(=O)N3CCN(Cc4ccc5c(c4)OCO5)CC3)cnn2c1C	.	.	.	.	-2%[38.3 µM]	32µM*
CC(=O)c1ccc(NC(=O)C2CCC(CNS(=O)(=O)c3cccc4nsnc34)CC2)cc1 (stereo unspecified)	.	-1%	.	.	0%	1%
COc1ccc(-n2nc3c(c2NC(=O)COc2cccc(OC)c2)CS(=O)(=O)C3)cc1	15%	.	3%	50µM*	-3%	-1%
Cc1cc(SCC(=O)N/N=C/c2ccc(O)c(O)c2O)c(C)cc1Br	?	1%	2.8µM*	10µM*	0%	-4%
CCN(CC(=O)NCc1cccs1)C(=O)c1cccc(S(=O)(=O)NC)c1	.	.	.	.	1%	0%
COc1ccc(Nc2ncnc3c2cnn3-c2ccc(C)cc2C)cc1	.	2%	.	.	2%	-3%
O=C(O)c1ccccc1SC1CC(=O)N(c2ccccc2)C1=O (stereo unspecified)	4µM*	1%	13µM*	79µM*	-1%	-2%
CCn1c(-c2ccc(C)cc2)n[nH]c1=S	11µM*	-2%	8.9µM*	?	-1%	-27%
COc1cc(NC(=S)NCCc2ccc(S(N)(=O)=O)cc2)c(OC)cc1Cl	-3%	0%	4%	16µM*	1%	2%
C/C(=N\Nc1nc2ccccc2nc1C)c1ccccc1O	2µM*	?	0.22µM*	14%	?	.
CCOc1ccc(S(=O)(=O)Nc2cccc(-c3ccc(OCC)nn3)c2)cc1	.	-2%	.	.	1%	0%
Cc1nc(-c2ccccn2)nc(SCC(=O)c2ccccc2)c1Cl	11µM*	1%	4µM*	4%	1%	.
Cn1c(=O)c2c(nc(NN=C3CCCC3)n2C)n(C)c1=O	1%	-1%	2%	22µM*	1%	-5%
CNCC(=O)NCC(=O)N[C@@H](Cc1ccccc1)C(=O)N[C@@H](CC(C)C)C(=O)O	.	1%	.	5%	.	.
C/C(=N\NC(=O)c1cccc(N/N=C(\C)c2ccco2)c1)c1ccco1	-4%	-4%	2%	5%	0%	0%
Cc1cc2nc(N3C(=O)CNC3=S)sc2cc1C	3.2µM*	2%	1µM*	2%	6%	.
O=c1[nH]c(Cc2ccccn2)nc2scc(-c3ccc(Cl)cc3)c12	?	1%[10.1 µM]	5.6µM*	-26%	15%	.
Cc1nc(C)c(C(=O)N/N=C/c2cc(Br)ccc2O)s1	7.9µM*	-1%	3.2µM*	14%	2%	4%
Cc1cc(S(=O)(=O)Nc2ccc(-c3ccc(N4CCCCCC4)nn3)cc2)c(C)cc1Cl	.	0%	.	.	0%	-6%
Cn1cc(Cl)c(C(=O)NC2CCCCCC2)n1	24%	-2%	-4%	13%	-2%[38.3 µM]	-2%
CN(CC(=O)Nc1cccc(F)c1)C(=O)CCCc1nc2ccccc2c(=O)[nH]1	.	.	.	.	1%	1%
CC1CN(C(=O)CCC(=O)NCc2cccs2)c2cc(Cl)ccc2O1 (stereo unspecified)	.	-2%	.	.	1%	0%
Cc1cc(C)n2c(Br)c(CSc3nc4ccccc4o3)nc2n1	3%	0%	24%	50µM*	-3%	28µM*
CCOC(=O)C1CCC(CN(Cc2cccc(Br)c2)S(=O)(=O)c2ccc(Cl)cc2)CC1 (stereo unspecified)	.	4%	.	.	1%	-1%
Cc1cc(NC(=O)C2CCCCC2)ccc1NC(=O)c1ccccc1Cl	-7%	-1%	0%	8%	19%	16µM*
SMILES	VP16 counter	Epigenetic derep	RORgamma inh	Sfp PPTase inh	PINK1 expr mod	ClpP mod
COCC(=O)N1CCCC(C(=O)c2ccc3c4c(cccc24)CC3)C1 (stereo unspecified)	-1%	-1%	23%	3%	2%	4%
Cc1ccccc1C1(CC(=O)N2CCOCC2)CC(=O)N(Cc2cccnc2)C1=O (stereo unspecified)	.	.	.	.	-1%	.
O=C(NNC(=S)NC(=O)c1cccc([N+](=O)[O-])c1)c1ccc(O)cc1	13µM*	.	13µM*	?	3%	-2%
Cc1cn2c(=O)c(S(=O)(=O)NCCc3ccc(Cl)cc3)c(C)nc2s1	.	-2%	.	.	0%	?
CCN(CC(=O)NCc1ccc(F)cc1)Cc1nc2cc(Cl)ccc2c(=O)[nH]1	?	6%	7%	4%	0%	7.1µM*
N#Cc1ccccc1Cn1cc(/C=C/[N+](=O)[O-])c2ccccc21	20µM*	5%	?	-28%	-3%	-1%
CCOc1cccc(C(=O)N(Cc2ccc(N(C)C)cc2)CC2CCCO2)c1 (stereo unspecified)	.	3%	.	.	0%	1%
Nc1cc(C(=O)O)ccc1Sc1ccccc1C(=O)O	-1%	-1%	18%	16µM*	-2%	-9%
CC(C)C(NS(=O)(=O)c1ccc2c(c1)oc(=O)n2C)C(=O)NCCc1ccccc1 (stereo unspecified)	.	1%	.	.	1%	-3%
COc1ccc(CCN(C)C(=O)c2cc(-c3ccccc3)nc3ccccc23)cc1OC	8%	.	?	-15%	3%	-1%
CCOC(=O)C1=C(C)N(C)C(=S)NC1c1c(OCC)ccc2ccccc12 (stereo unspecified)	18µM*	-1%	2.8µM*	23%	3%	1%
Cc1ccnc(NC(=O)CNC(=O)c2cccs2)c1	.	.	.	.	-1%	.
CCOC(=O)c1sc2ccccc2c1S(=O)(=O)NCc1ccc(F)cc1	.	0%	.	.	2%	-6%
NC(=O)SCC(=O)Nc1ccc(Cl)cc1	-23%	-1%	?	-24%	3%	0%
CCc1ccccc1NC(=O)CSc1nc2c(oc3ccccc32)c(=O)n1-c1ccccc1F	.	0%	.	.	1%	-9%

Source: PubChem (National Center for Advancing Translational Sciences (NCATS))
